Experimental data taken from PubChem BioAssay (NCI).
About 79,000 compounds went through this panel and 15% of them were active in at least one assay; those are over-represented in the sample as a whole. Active and inactive are the calls of the source. Rule as the data show it: active = growth inhibition above about 70%; inactive = the rest.

Legend:
[1] = NCI Yeast Anticancer Drug Screen. Data for the mec2-1 strain (AID 157); settings: S. cerevisiae mec2-1 strain, stronger effect = higher value
Summary of the method: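 Readout is yeast growth inhibition, normalised to vehicle-treated controls, in the mec2-1 strain exposed to compound.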

[2] = NCI Yeast Anticancer Drug Screen. Data for the rad14 strain (AID 159);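 also: 0% = growth of vehicle-treated control cultures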; settings: S. cerevisiae rad14 strain growth inhibition, stronger effect = higher value
Summary of the method: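 Test compounds were applied to a repair-deficient yeast strain. Its growth was then compared with that of cultures given vehicle alone, and inhibition was expressed relative to those controls.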

[3] = NCI Yeast Anticancer Drug Screen. Data for the sgs1 mgt1 strain (AID 161);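 also: 0% = growth of cultures given vehicle only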; settings: S. cerevisiae sgs1 mgt1 strain, stronger effect = higher value
Summary of the method: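 This yeast growth screen uses a strain with defined DNA-repair lesions; compound-treated growth is compared with vehicle-treated growth.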

[4] = NCI Yeast Anticancer Drug Screen. Data for the cln2 rad14 strain (AID 165);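 also: 0% = growth equal to vehicle treated cultures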; settings: S. cerevisiae cln2 rad14 strain, stronger effect = higher value
Summary of the method: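 Relative to vehicle controls, growth inhibition of compound-treated cln2 rad14 yeast was recorded.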

[5] = NCI Yeast Anticancer Drug Screen. Data for the bub3 strain (AID 167); settings: S. cerevisiae bub3 mutant strain, stronger effect = higher value
Summary of the method: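 Yeast carrying a defined mutation is treated with each compound, and growth is compared with that of vehicle-exposed cells to give inhibition.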

[6] = NCI Yeast Anticancer Drug Screen. Data for the wt2 strain (AID 169);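 also: 0% = growth of vehicle-treated yeast cultures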; settings: S. cerevisiae wt2 strain growth inhibition, stronger effect = higher value
Summary of the method: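 Values express reduction in yeast growth under compound treatment, referenced to vehicle-treated cells.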

[7] = NCI Yeast Anticancer Drug Screen. Data for the mlh1 strain (AID 171);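 also: 0% = growth of vehicle-treated control cultures of the same strain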; settings: S. cerevisiae mlh1 strain growth inhibition, stronger effect = higher value
Summary of the method: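 Steps: expose the defined-mutant yeast strain to compound; expose a parallel culture to vehicle; measure growth; express compound effect as inhibition relative to the vehicle culture.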

[8] = NCI Yeast Anticancer Drug Screen. Data for the sgs1 strain (AID 173);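 also: 0% = growth of vehicle-only control cultures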; settings: S. cerevisiae sgs1 mutant, stronger effect = higher value
Summary of the method: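 Treat defined-mutant yeast with compound; measure growth; calculate inhibition relative to vehicle-treated cells.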

[9] = NCI Yeast Anticancer Drug Screen. Data for the mlh1 rad18 strain (AID 175); settings: S. cerevisiae mlh1 rad18 strain growth inhibition, stronger effect = higher value
Summary of the method: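 Test agents were incubated with a yeast strain of defined genotype (DNA damage repair defect). Inhibition of growth was derived by comparison with vehicle-exposed cultures.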

[10] = NCI Yeast Anticancer Drug Screen. Data for the rad18 strain (AID 177); settings: S. cerevisiae rad18 mutant growth inhibition, stronger effect = higher value
Summary of the method: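 A genetically defined yeast mutant impaired in DNA damage repair was treated with test compounds, then its growth was measured against cultures receiving vehicle alone.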

[11] = NCI Yeast Anticancer Drug Screen. Data for the rad52 strain (AID 147);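 also: 0% = growth of vehicle-treated control cultures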; settings: S. cerevisiae rad52 mutant growth inhibition, stronger effect = higher value
Summary of the method: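 Screen used a yeast mutant impaired in DNA repair. After compound exposure, growth was measured. Values reflect inhibition compared with vehicle-treated cells.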

[12] = NCI Yeast Anticancer Drug Screen. Data for the wt1 strain (AID 149);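 also: 0% = growth of vehicle-treated wt1 cultures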; settings: S. cerevisiae wt1 strain (SPY 50644) growth inhibition, stronger effect = higher value
Summary of the method: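 wt1 yeast, compound-treated; % growth inhibition vs vehicle control.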

[13] = NCI Yeast Anticancer Drug Screen. Data for the mgt1 strain (AID 153); settings: S. cerevisiae mgt1 mutant growth inhibition, stronger effect = higher value
Summary of the method: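 Genetically defined yeast (mgt1) treated with compound; inhibition of growth expressed against vehicle-treated controls.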

[14] = NCI Yeast Anticancer Drug Screen. Data for the rad50 strain (AID 155);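 also: 0% = growth of vehicle-only cultures of the same strain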; settings: S. cerevisiae rad50 strain growth inhibition, stronger effect = higher value
Summary of the method: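 Genetically altered yeast (DNA repair pathway); compound treatment; growth inhibition vs vehicle ctrl.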

[15] = NCI Yeast Anticancer Drug Screen. Data for the CLN2oe strain (AID 163);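 also: 0% = growth of vehicle-only control cultures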; settings: S. cerevisiae CLN2oe strain, stronger effect = higher value
Summary of the method: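 Values reflect how much compound exposure reduced yeast growth, referenced to vehicle-exposed cells. Assay organism is a strain with a defined genetic change affecting cell-cycle control.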

[16] = at 5.0 µM (retest, dose inferred, filed as 0.5)
[17] = at 50.0 µM (retest, dose inferred, filed as 5.0)

Measured: growth inhibition

CC1=CC(C)(C)SC(SSSC2=NC(C)=CC(C)(C)S2)=N1
inactive: [1]; at 100.0 µM 42% | [2]; at 1.2 µM -6% | [2]; at 3.7 µM -5% | [2]; at 11.0 µM -3% | [2]; at 33.0 µM 8% | [3]; [16] -10% | [3]; [17] 61% | [3]; at 50.0 µM 39.2% | [4]; [16] -9% | [4]; [17] 6% | [4]; at 50.0 µM 2.9% | [5]; at 1.2 µM -2% | [5]; at 3.7 µM -2% | [5]; [16] -1% | [5]; at 11.0 µM 1% | [5]; at 33.0 µM 1% | [5]; [17] 24% | [5]; at 50.0 µM -3.25% | [5]; at 100.0 µM 56% | [6]; at 1.2 µM -5% | [6]; at 3.7 µM -6% | [6]; at 11.0 µM -4% | [6]; at 33.0 µM 4% | [7]; at 1.2 µM -5% | [7]; at 3.7 µM -4% | [7]; at 11.0 µM 0% | [7]; at 33.0 µM 11% | [8]; at 1.2 µM -4% | [8]; at 3.7 µM -2% | [8]; at 11.0 µM 0% | [8]; at 33.0 µM 14% | [9]; [16] -4% | [9]; [17] 42% | [9]; at 50.0 µM 29.8% | [10]; at 1.2 µM -4% | [10]; at 3.7 µM 0% | [10]; at 11.0 µM 7% | [10]; at 33.0 µM 23%
active: [2]; at 100.0 µM 90% | [6]; at 100.0 µM 85% | [7]; at 100.0 µM 88% | [8]; at 100.0 µM 89% | [10]; at 100.0 µM 88%

c1ccc(-c2cc(C3CO3)c3ccccc3n2)cc1 (stereo unspecified)
inactive: [11]; at 1.2 µM -1% | [11]; at 3.7 µM 5% | [11]; at 11.0 µM 19% | [12]; at 1.2 µM -1% | [12]; at 3.7 µM -3% | [12]; at 11.0 µM -5% | [12]; at 33.0 µM 2% | [13]; at 1.2 µM -2% | [13]; at 3.7 µM -4% | [13]; at 11.0 µM 1% | [13]; at 33.0 µM 69% | [14]; at 1.2 µM -4% | [14]; at 3.7 µM 1% | [14]; [16] -14% | [14]; at 11.0 µM -4% | [14]; at 33.0 µM 36% | [14]; [17] 15% | [1]; at 1.2 µM -3% | [1]; at 3.7 µM -1% | [1]; [16] -28% | [1]; at 11.0 µM -4% | [1]; at 33.0 µM 7% | [1]; [17] 35% | [2]; at 1.2 µM -4% | [2]; at 3.7 µM -4% | [2]; at 11.0 µM 1% | [2]; at 33.0 µM 25% | [3]; [16] -1% | [15]; at 1.2 µM -7% | [15]; at 3.7 µM -11% | [15]; at 11.0 µM -11% | [15]; at 33.0 µM 4% | [4]; [16] -29% | [4]; [17] 28% | [4]; at 50.0 µM 66.5% | [5]; at 1.2 µM 2% | [5]; at 3.7 µM -1% | [5]; [16] 8% | [5]; at 11.0 µM 10% | [5]; at 33.0 µM 41% | [5]; [17] 31% | [6]; at 1.2 µM -1% | [6]; at 3.7 µM 1% | [6]; at 11.0 µM 12% | [7]; at 1.2 µM -1% | [7]; at 3.7 µM -1% | [7]; at 11.0 µM 6% | [8]; at 1.2 µM 0% | [8]; at 3.7 µM 1% | [8]; at 11.0 µM 19% | [9]; [16] -17% | [9]; [17] 69% | [10]; at 1.2 µM 2% | [10]; at 3.7 µM 11% | [10]; at 11.0 µM 53%
active: [11]; at 33.0 µM 70% | [11]; at 100.0 µM 98% | [12]; at 100.0 µM 96% | [13]; at 100.0 µM 99% | [14]; at 50.0 µM 90.7% | [14]; at 100.0 µM 98% | [1]; at 50.0 µM 74.5% | [1]; at 100.0 µM 98% | [2]; at 100.0 µM 97% | [3]; [17] 80% | [3]; at 50.0 µM 95.5% | [15]; at 100.0 µM 97% | [5]; at 50.0 µM 93.2% | [5]; at 100.0 µM 99% | [6]; at 33.0 µM 77% | [6]; at 100.0 µM 99% | [7]; at 33.0 µM 73% | [7]; at 100.0 µM 99% | [8]; at 33.0 µM 80% | [8]; at 100.0 µM 98% | [9]; at 50.0 µM 95.8% | [10]; at 33.0 µM 89% | [10]; at 100.0 µM 97%
